The nature of assay [1]: qHTS assay to identify small molecule that activate the aryl hydrocarbon receptor (AhR) signaling pathway - cell viability counter screen (AID 743086).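 Further: HepG2 liver cells carrying the AhR DRE luciferase reporter; series mostly up to about 70 µM; nearly all actives have a fitted effect of over 45% in size.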 The method in brief:
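HepG2-AhR-luc (HG2L7.5c1) cells, 4000/well, were preincubated 5 h at 37C, exposed to compound in qHTS format for 24 hr at 37C, then given CellTiter-Fluor for 30 min; viability was read as fluorescence in the reporter wells.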

The nature of assay [2]: qHTS assay to identify small molecule antagonists of the peroxisome proliferator-activated receptor gamma (PPARg) signaling pathway - cell viability counter screen (AID 743194). Further: nearly all actives have a fitted effect of over 55% in size. The method in brief:
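PPARg-UAS-bla HEK293H cells were plated, rested 5 h at 37 C, then treated with compounds plus rosiglitazone (50 nM final) for 17 h at 37 C; viability was then read by CellTiter-Glo luminescence after 30 min at room temperature.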

The nature of assay [3]: qHTS assay for small molecule agonists of the antioxidant response element (ARE) signaling pathway (AID 743202; active means well fitted activation curve with a large enough effect in the signal ratio in the repeat runs, not every such curve was filed as active; the % refers to the signal ratio; further: potency means the concentration at half of the fitted maximal effect). The method in brief: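 Following a 16 h, 37 C exposure of reporter HepG2 cells (ARE-driven beta-lactamase, 2,000 cells/well) to compounds, FRET substrate was applied for 2 h at room temperature and fluorescence intensity recorded.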
Assay [4] in a line: qHTS assay for small molecule agonists of the antioxidant response element (ARE) signaling pathway - cell viability counter screen (AID 743203; calls by dose curve; further: nearly all actives have a fitted effect of over 55% in size; further: potency means the concentration at half of the fitted maximal effect). The method in brief:
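Parallel cytotoxicity read-out for the ARE-bla screen: HepG2 reporter cells, 16 hrs with compounds, then CellTiter-Glo luminescence.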

A short description of assay [5]: qHTS assay for small molecule activators of the heat shock response signaling pathway - cell viability counter screen (AID 743209). Further: nearly all actives have a fitted effect of over 50% in size. Summed up:
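To flag cytotoxic compounds, HSE-bla HeLa cells plated at 1500 cells/well were dosed for 5 h at 37 C, followed by the reporter FRET read and then CellTiter-Glo, with luminescence recorded 30 min after reagent addition.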

A short description of assay [6]: qHTS assay for small molecule activators of the heat shock response signaling pathway (AID 743210; active means well fitted activation curve with a large enough effect in the signal ratio in the repeat runs, with a control signal flat, not every such curve was filed as active; the % refers to the signal ratio; further: series mostly up to about 63 µM). The method in brief:
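Heat shock element–beta-lactamase HeLa reporter cells; qHTS with compounds for 5 h at 37 C; detection by FRET substrate fluorescence after 2.5 h at RT.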

Assay [7] in a line: qHTS assay to identify small molecule agonists of the peroxisome proliferator-activated receptor delta (PPARd) signaling pathway - cell viability counter screen (AID 743211). Further: nearly all actives have a fitted effect of over 55% in size. Further: potency means the concentration at half of the fitted maximal effect. Summed up: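 Luminescent ATP viability assay (CellTiter-Glo, 30 min RT) in UAS-bla HEK293H cells carrying the PPAR delta reporter construct, 3000 cells/well, after a 17 h compound treatment at 37 C.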
The target in assay [8] is Peroxisome proliferator-activated receptor delta (Homo sapiens) (UniProt Q03181). Put plainly: qHTS assay to identify small molecule agonists of the peroxisome proliferator-activated receptor delta (PPARd) signaling pathway (AID 743212; calls by dose curve;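 further: HEK293H cells with PPARd UAS beta-lactamase reporter GeneBLAzer system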). Summed up:
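Beta-lactamase reporter read by fluorescence (LiveBLAzer B/G FRET, 2 h, room temperature). Test agents, in DMSO, incubated at 37 C with PPARd-bla HEK293H cells.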

Assay [9] can be described thus: qHTS assay to identify small molecule antagonists of the peroxisome proliferator-activated receptor delta (PPARd) signaling pathway - cell viability counter screen (AID 743213). Further: nearly all actives have a fitted effect of over 50% in size. The method in brief:
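CellTiter-Glo was added to PPARd-bla HEK293H wells following 17 h compound treatment in the presence of 300 nM L165041. Luminescence was recorded after 30 min at room temperature.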

Assay [10] concerns the target Peroxisome proliferator-activated receptor delta (Homo sapiens) (UniProt Q03181). Put plainly: qHTS assay to identify small molecule antagonists of the peroxisome proliferator-activated receptor delta (PPARd) signaling pathway (AID 743215; active means well fitted inhibition curve with a large enough effect in the signal ratio in the repeat runs, not every such curve was filed as active; the % refers to the signal ratio;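 further: cells stimulated with agonist L165041 at 300 nM final during compound exposure; series mostly up to about 62 µM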). Summed up:
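Screen format: qHTS, antagonist mode. HEK293H PPARd-bla cells received compound and 300 nM L165041 (final), 17 h, 37 C. Beta-lactamase detected via FRET substrate fluorescence, 2 h, room temperature.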

In assay [11] the target is Bile acid receptor (Homo sapiens) (UniProt Q96RI1). Put plainly: qHTS assay to identify small molecule antagonists of the farnesoid-X-receptor (FXR) signaling pathway (AID 743217; active means well fitted inhibition curve with a large enough effect in the signal ratio in the repeat runs, not every such curve was filed as active; the % refers to the signal ratio). The method in brief: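 Quantitative HTS, beta-lactamase reporter format: FXR-UAS-bla HEK 293T cells co-treated 16 h at 37 °C with compounds and 50 uM final chenodeoxycholic acid, then read by B/G FRET fluorescence.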

Assay [12] is described as follows: qHTS assay to identify small molecule agonists of the farnesoid-X-receptor (FXR) signaling pathway - cell viability counter screen (AID 743218). Further: nearly all actives have a fitted effect of over 45% in size. The method in brief: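 Same-well cytotoxicity check on FXR-UAS-bla HEK 293T cells: 5 h attachment, 16 h compound at 37 C, CellTiter-Glo luminescence read at room temperature after 30 min.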
In assay [13] the target is Bile acid receptor (Homo sapiens) (UniProt Q96RI1). Put plainly: qHTS assay to identify small molecule agonists of the farnesoid-X-receptor (FXR) signaling pathway (AID 743220; active means well fitted activation curve with a large enough effect in the signal ratio in the repeat runs, not every such curve was filed as active; the % refers to the signal ratio). Summed up:
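FXR-UAS-bla HEK 293T cells carrying a UAS-driven beta-lactamase reporter were plated for 5 h at 37C/5% CO2, then exposed to DMSO-dissolved Tox21 10K compounds for 16 h at 37C. A LiveBLAzer B/G FRET substrate was loaded for 2 h at room temperature before fluorescence reading.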

Assay [14] can be described thus: qHTS assay to identify small molecule antagonists of the farnesoid-X-receptor (FXR) signaling pathway - cell viability counter screen (AID 743221; active means well fitted cell-killing curve with a large enough effect in the repeat runs, not every such curve was filed as active; further: nearly all actives have a fitted effect of over 50% in size). The method in brief: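 In GeneBLAzer FXR-UAS-bla HEK 293T cells stimulated with 50 uM chenodeoxycholic acid (final), compounds acted for 16 h at 37 C. Viability was assessed afterwards by CellTiter-Glo luminescence.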

Assay [15] addresses Vitamin D3 receptor (Homo sapiens) (UniProt P11473). Put plainly: qHTS assay to identify small molecule agonists of the vitamin D receptor (VDR) signaling pathway (AID 743222; calls by dose curve). The method in brief:
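Using LiveBLAzer B/G FRET detection, agonism was scored in VDR-bla cells exposed overnight (16 h, 37C) to DMSO-dissolved compounds; substrate incubation was 2 h at room temperature.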

Assay [16] shares this target. Put plainly: qHTS assay to identify small molecule antagonists of the vitamin D receptor (VDR) signaling pathway (AID 743223; active means well fitted inhibition curve with a large enough effect in the signal ratio in the repeat runs, not every such curve was filed as active; the % refers to the signal ratio). Summed up: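 Agonist 1alpha,25-dihydroxyvitamin D3 (3 nM in well) was added with each compound to VDR-bla cells preincubated 4 h. Cells stood 16 h at 37C, then FRET substrate 2 h at room temperature; fluorescence intensity recorded.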
The nature of assay [17]: qHTS assay to identify aromatase inhibitors - cell viability counter screen (AID 743084).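 Further: cells stimulated with testosterone during compound exposure; nearly all actives have a fitted effect of over 55% in size.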 Further: potency means the concentration at half of the fitted maximal effect.
The target in assay [18] is Aryl hydrocarbon receptor (Homo sapiens) (UniProt P35869). Put plainly: qHTS assay to identify small molecule that activate the aryl hydrocarbon receptor (AhR) signaling pathway (AID 743085). Further: nearly all actives have a fitted effect of over 15% in size. Further: potency means the concentration at half of the fitted maximal effect.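 On activation: HG2L7.5c1 human HepG2 liver cells with stably integrated DRE-driven firefly reporter; series mostly up to about 70 µM.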 The method in brief:
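24 h compound exposure, 37C, HepG2-derived HG2L7.5c1 cells with DRE-responsive luciferase. Readouts: fluorescence viability, then luminescence at room temperature after 30 min.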

Assay [19] has as its target Peroxisome proliferator-activated receptor gamma (Homo sapiens) (UniProt P37231). Put plainly: qHTS assay to identify small molecule agonists of the peroxisome proliferator-activated receptor gamma (PPARg) signaling pathway (AID 743094; active means well fitted activation curve with a large enough effect in the signal ratio in the repeat runs, not every such curve was filed as active; the % refers to the signal ratio). Summed up: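 Fluorescence-based beta-lactamase readout in HEK293H PPARg UAS-bla cells after 17 h compound exposure (37C) and 1 h B/G FRET substrate incubation at room temperature.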

Structures are written as SMILES. “And” between values parts separate entries of the source, which are not always exact repeats. Identical values can stand only once. Inconclusive results are not listed. More than one record can exist for a structure, and the calls need not agree. The source made the active and inactive calls. Unless noted, the call rests on the fitted dose curve; in most records, active means well fitted curve in the direction sought with a large enough effect in the repeat runs; inconclusive means weak or mixed curves; inactive means no such curve, though single readings can be large; an effect the other way counts as inactive or inconclusive.

Bile acid receptor (Homo sapiens), sequence (Q96RI1 whole entry, looked up): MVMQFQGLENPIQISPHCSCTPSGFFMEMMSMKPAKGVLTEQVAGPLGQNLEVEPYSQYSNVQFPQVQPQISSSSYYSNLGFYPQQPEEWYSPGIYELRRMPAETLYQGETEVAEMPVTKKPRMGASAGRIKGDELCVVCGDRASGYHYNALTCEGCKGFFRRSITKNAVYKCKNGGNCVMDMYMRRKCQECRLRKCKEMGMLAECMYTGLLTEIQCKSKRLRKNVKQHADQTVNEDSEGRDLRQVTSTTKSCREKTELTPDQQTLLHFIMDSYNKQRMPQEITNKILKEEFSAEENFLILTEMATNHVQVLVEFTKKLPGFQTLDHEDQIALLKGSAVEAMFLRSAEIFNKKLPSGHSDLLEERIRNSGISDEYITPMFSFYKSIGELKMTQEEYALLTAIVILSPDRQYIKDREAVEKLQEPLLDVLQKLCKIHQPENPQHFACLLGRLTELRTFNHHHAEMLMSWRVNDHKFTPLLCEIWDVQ
Vitamin D3 receptor (Homo sapiens), sequence (P11473 whole entry, looked up): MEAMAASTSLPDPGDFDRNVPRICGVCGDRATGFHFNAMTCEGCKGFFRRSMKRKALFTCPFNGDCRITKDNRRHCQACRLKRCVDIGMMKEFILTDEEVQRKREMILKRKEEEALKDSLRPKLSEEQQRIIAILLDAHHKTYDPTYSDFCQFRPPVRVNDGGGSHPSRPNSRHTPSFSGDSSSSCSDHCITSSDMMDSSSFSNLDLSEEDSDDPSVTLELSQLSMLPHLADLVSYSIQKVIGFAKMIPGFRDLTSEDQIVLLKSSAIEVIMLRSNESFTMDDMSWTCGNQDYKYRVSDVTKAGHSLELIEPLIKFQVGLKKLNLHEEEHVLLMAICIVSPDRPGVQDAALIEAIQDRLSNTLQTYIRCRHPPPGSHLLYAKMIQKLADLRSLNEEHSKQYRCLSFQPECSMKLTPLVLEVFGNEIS
Aryl hydrocarbon receptor (Homo sapiens), sequence (P35869 whole entry, looked up): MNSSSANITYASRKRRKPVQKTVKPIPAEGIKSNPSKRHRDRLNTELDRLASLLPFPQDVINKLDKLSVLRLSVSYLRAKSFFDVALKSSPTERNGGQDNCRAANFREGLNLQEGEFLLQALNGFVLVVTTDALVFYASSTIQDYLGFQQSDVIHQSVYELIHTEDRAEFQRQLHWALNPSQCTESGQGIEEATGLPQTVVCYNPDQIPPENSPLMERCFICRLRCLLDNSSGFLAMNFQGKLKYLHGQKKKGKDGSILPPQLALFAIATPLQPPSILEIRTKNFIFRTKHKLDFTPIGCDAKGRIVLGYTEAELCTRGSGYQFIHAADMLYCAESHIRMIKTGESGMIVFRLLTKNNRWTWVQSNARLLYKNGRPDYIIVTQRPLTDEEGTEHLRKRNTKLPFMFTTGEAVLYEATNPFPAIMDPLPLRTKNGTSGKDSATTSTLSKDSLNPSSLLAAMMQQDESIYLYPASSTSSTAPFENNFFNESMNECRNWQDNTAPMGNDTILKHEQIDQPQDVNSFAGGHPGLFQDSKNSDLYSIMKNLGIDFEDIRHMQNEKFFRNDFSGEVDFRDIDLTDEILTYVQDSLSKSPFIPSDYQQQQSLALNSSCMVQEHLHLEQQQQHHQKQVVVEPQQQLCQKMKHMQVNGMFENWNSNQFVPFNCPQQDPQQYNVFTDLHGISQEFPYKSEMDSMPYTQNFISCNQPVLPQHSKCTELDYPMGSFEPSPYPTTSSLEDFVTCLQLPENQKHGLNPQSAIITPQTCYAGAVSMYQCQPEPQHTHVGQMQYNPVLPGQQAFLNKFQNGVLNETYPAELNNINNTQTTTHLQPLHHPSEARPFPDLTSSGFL
Peroxisome proliferator-activated receptor delta (Homo sapiens), sequence (Q03181 whole entry, looked up): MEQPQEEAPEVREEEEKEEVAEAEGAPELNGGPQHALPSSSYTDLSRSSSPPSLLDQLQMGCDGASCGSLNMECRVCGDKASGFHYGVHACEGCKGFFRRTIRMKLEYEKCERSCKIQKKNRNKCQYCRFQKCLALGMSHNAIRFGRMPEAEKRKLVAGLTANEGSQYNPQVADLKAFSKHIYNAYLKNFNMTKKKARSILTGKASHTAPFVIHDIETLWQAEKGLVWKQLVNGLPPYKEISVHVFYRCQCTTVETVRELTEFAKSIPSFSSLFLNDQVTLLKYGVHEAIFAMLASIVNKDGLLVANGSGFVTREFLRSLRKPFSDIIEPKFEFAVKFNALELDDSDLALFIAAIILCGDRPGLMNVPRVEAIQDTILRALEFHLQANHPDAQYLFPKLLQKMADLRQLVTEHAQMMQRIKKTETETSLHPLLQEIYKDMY
Peroxisome proliferator-activated receptor gamma (Homo sapiens), sequence (P37231 whole entry, looked up): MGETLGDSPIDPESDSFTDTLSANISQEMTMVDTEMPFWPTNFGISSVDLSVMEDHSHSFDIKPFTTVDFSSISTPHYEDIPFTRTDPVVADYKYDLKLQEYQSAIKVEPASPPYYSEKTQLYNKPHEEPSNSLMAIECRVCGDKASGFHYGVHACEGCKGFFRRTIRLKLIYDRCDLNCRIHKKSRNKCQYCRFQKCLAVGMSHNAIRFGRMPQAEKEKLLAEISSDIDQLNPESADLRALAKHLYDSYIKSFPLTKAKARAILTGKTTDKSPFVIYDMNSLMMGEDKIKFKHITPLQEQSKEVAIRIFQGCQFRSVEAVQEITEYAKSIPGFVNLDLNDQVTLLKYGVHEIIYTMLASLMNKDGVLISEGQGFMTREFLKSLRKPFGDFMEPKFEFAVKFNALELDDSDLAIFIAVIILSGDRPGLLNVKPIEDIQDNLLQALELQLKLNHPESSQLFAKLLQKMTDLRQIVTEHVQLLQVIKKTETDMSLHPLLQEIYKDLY

In the case of `CNC[C@H](O)[C@@H](O)[C@H](O)[C@H](O)CO`, the Potency result in [1], in assay [2], in assay [3], in [4], in assay [5] and in assay [7] was “inactive” in each case. The Potency entry in assay [9], in [12], in assay [14], in assay [15] and in assay [16] was “inactive” throughout. The molecule was called inactive in assay [6], in assay [8], in assay [10], in [11] and in assay [13].
With `Oc1ccc2ccccc2c1N=Nc1ccccc1`, the Potency in assay [17] is 30.6 µM (active) and 24.3 µM (active); in assay [18], 3.06 µM (active). Moreover, the call in assay [19], in assay [6], in [11] and in [13] was inactive. In addition, the Potency entry in assay [2], in assay [4], in [5], in assay [7], in assay [9] and in [12] was “inactive” throughout. The Potency result in assay [14] is “inactive”.
As to `O=[N+]([O-])c1cc(N(CCO)CCO)ccc1NCCO`, in [17], the Potency was 48.5 µM (active) and 61.1 µM (active). For the same molecule, the Potency entry in [18], in assay [2], in assay [3], in [4], in assay [5] and in assay [7] was “inactive” each time. Moreover, the Potency entry in [9], in [12], in assay [14], in assay [15] and in [16] was “inactive” throughout. The molecule was classed as inactive in assay [6], in assay [8] and in assay [10].
Consider `Oc1ccc(OCc2ccccc2)cc1`, for which the Potency result in assay [17], in assay [18], in [1], in [4], in assay [5] and in assay [7] was “inactive” throughout. The Potency result in assay [9], in assay [12], in assay [14], in assay [15] and in assay [16] was “inactive” in each case. Besides, the Potency in assay [3] was 21.2 µM (active) and inactive. The molecule was called inactive in assay [6], in [8], in assay [10], in assay [11] and in assay [13].
As for `CC(C)n1c(/C=C/[C@@H](O)C[C@@H](O)CC(=O)O)c(-c2ccc(F)cc2)c2ccccc21`, the Potency result in [17], in assay [1], in assay [3], in [4], in assay [5] and in assay [7] was “inactive” each time. For the same molecule, the Potency entry in assay [12] and in [14] was “inactive” throughout. Moreover, the Potency in assay [18] was 15 µM (active). The result in [6] was inactive.
On to `CC1=CC[C@H]2C[C@@H]1C2(C)C`, for which the Potency entry in [17], in assay [1], in [2], in assay [3], in assay [4] and in [5] was “inactive” in each case. Moreover, the Potency entry in [7], in [9], in [12], in assay [14] and in assay [15] was “inactive” in each case. Also, the molecule was called inactive in assay [19], in assay [6] and in assay [8].
On to `OCCOCCOCCOCCO`, for which the Potency result in assay [17], in assay [18], in assay [1], in [3], in assay [4] and in [5] was “inactive” in each case. Besides, the Potency entry in assay [7], in assay [9], in [12], in [14], in assay [15] and in [16] was “inactive” each time. In addition, the molecule was called inactive in assay [6], in assay [8] and in [10].
As for `S=c1nc[nH]c2nc[nH]c12`, the Potency entry in assay [17], in assay [1], in assay [5], in assay [12] and in [16] was “inactive” in each case. For the same molecule, the Potency entry is “inactive and 23.7 µM (active)” in assay [18]; 4.74 µM (active) and 7.5 µM (active) in assay [3]; 0.842 µM (active) in assay [4]; 23.9 µM (active) in assay [7]. Moreover, the molecule was called inactive in [6], in [8] and in [10].

(Values after PubChem BioAssay (Tox21).)
